Data: PubChem BioAssay (Tox21)
Records with an inconclusive call do not appear. Unmarked numbers belong to inactive results. The source made the active and inactive calls. Calls follow the shape of the dose curve; as a rule, active = well fitted activation curve with a large enough effect in the repeat runs; inconclusive = weak or mixed curves; inactive = flat fitted curve, though single readings scatter.

Experiment: A CellTox Green Cytotoxicity Assay to monitor cytotoxicity in HEK293 cells - 24 hour (AID 1224875); also: nearly all actives have a fitted effect of over 45% in size
Conditions: CellTox Green fluorescence; series mostly up to 76.8 µM; activity change: at the top concentration
Source text: National Center for Advancing Translational Sciences [NCATS]
NIH Chemical Genomics Center [NCGC]
U.S. Environmental Protection Agency [EPA]
National Institutes of Environmental Health Sciences [NIEHS]
National Toxicology Program [NTP]
Cell-based models are critical for drug discovery. Determining the natural cytotoxic effects resulting from test compounds is an essential research activity. A CellTox Green Cytotoxicity Assay to monitor cytotoxicity in real time of continues cell culture during 40 hours of the compound treatment was used to screen Tox21 10K library compounds in Hek293 cells. CellTox Green Cytotoxicity Assay is a nonlytic, homogeneous, biofluorescent method to measure cytotoxicity in cell culture after experimental manipulation. The assay system uses a proprietary asymmetric cyanine dye that is excluded from viable cells but preferentially stains the dead cell's DNA. […] Viable cells produce no appreciable increases in fluorescence. Therefore, the fluorescence signal produced by the binding interaction with dead cell DNA is proportional to cytotoxicity.
The mixture of Hek293 cell suspension and reagents were dispensed at 600cells/6 ul/well in 1536-well tissue culture treated black solid bottom plates using a Multidrop dispenser. After the assay plates were incubated at a 37 C/5% CO2 incubator for 5 hours, 23 nL of compounds dissolved in DMSO, positive and negative controls was transferred to the assay plate by a pintool work station. The plates were incubated at 37 C for 40 hours. The fluorescence intensity were measured at 0h, 8h, 16h, 24h, 32h and 40h time points using ViewLux plate reader during compound treatment.
% is scaled to controls: 0 for no effect and ±100 for the full control effect; potency is read from the fitted curve at half-maximal effect.

SMILES | activity change | Potency
NC(=O)c1cn(Cc2c(F)cccc2F)nn1 | 5.14% [at 35.3 µM, stronger effect = higher value] | –
ClC(Cl)(Br)Br | -4.06% | –
CC(=O)OCC(=O)[C@@]1(O)CCC2C3CCC4=CC(=O)CC[C@]4(C)C3[C@@H](O)C[C@@]21C (stereo not given in full) | -25.1% [at 35.3 µM, stronger effect = higher value] | –
OC[C@]1(O)OC[C@@H](O)[C@H](O)[C@@H]1O | – | inactive
O=C(O)c1ccccc1OP(=O)(O)O | -0.913% [at 35.3 µM, stronger effect = higher value] | –
NS(=O)(=O)c1cc(C(=O)NN2C[C@H]3[C@H]4CCC(C4)[C@H]3C2)ccc1Cl | 1.42% [at 35.3 µM, stronger effect = higher value] | –
O=C(O)Cc1ccc(CCNS(=O)(=O)c2ccc(Cl)cc2)cc1 | -6.59% [at 35.3 µM, stronger effect = higher value] | –
Oc1ccc(C2CNCCc3c2cc(O)c(O)c3Cl)cc1 (stereo not given) | 3.11% [at 35.3 µM, stronger effect = higher value] | –
CCCCCCCCCCCC | 0.33% | –
CN1CCCC1 | 13.9% | –
CC(C)(c1ccc(O)cc1)c1ccc(O)cc1 | – | inactive
CC(C)(O)C(=O)c1ccccc1 | 11.9% | –
COc1ccc(CCN(C)CCCC(C#N)(c2cc(OC)c(OC)c(OC)c2)C(C)C)cc1OC (stereo not given) | -12% [at 35.3 µM, stronger effect = higher value] | –
c1cnc(N2CCN(Cc3ccc4c(c3)OCO4)CC2)nc1 | -11.9% [at 35.3 µM, stronger effect = higher value] | –
CC(C)=CCCC(C)CC(=O)O (stereo not given) | 0.647% | –
CN1CCC(=C2c3ccccc3CC(=O)c3sccc32)CC1 | -2.57% [at 35.3 µM, stronger effect = higher value] | –
COc1ccc2c(c1)c(CC(=O)OCC(=O)O)c(C)n2C(=O)c1ccc(Cl)cc1 | -6.6% [at 35.3 µM, stronger effect = higher value] | –
CCn1nc(C(=O)O)c(=O)c2cc3c(cc21)OCO3 | -14.6% [at 35.3 µM, stronger effect = higher value] | –
Cc1c(NC(C)C)c(=O)n(-c2ccccc2)n1C | -3.28% [at 35.3 µM, stronger effect = higher value] | –
CC(=O)c1ccccc1O | 0.774% | –

SMILES | activity change | Potency
CCOC(=O)Nc1ccc(NCc2ccc(F)cc2)nc1N | -14.9% [at 35.3 µM, stronger effect = higher value] | –
CC(C)NCCCC1(C(N)=O)c2ccccc2-c2ccccc21 | -8.54% [at 35.3 µM, stronger effect = higher value] | –
CC(C)NC(=O)NC(C)C | -5.63% | –
CCc1cccc2c(CCO)c[nH]c12 | 7.5% [at 35.3 µM, stronger effect = higher value] | –
C1CN(CCOCCN2CCOCC2)CCO1 | -3.5% | –
NS(=O)(=O)c1cc(C(=O)O)cc(N2CCCC2)c1Oc1ccccc1 | -0.771% [at 35.3 µM, stronger effect = higher value] | –
C[N+](C)(C)CCCCCC[N+](C)(C)C | – | inactive
CCCCOCCOCCOCCCC | -0.658% | –
CCC(C)C1CCCCC1=O (stereo not given) | -2.68% | –
CC(C(=O)O)c1ccc(CC2CCCC2=O)cc1 (stereo not given) | -5.61% [at 35.3 µM, stronger effect = higher value] | –
NS(=O)(=O)c1cc2c(cc1Cl)NC(C1CC3C=CC1C3)NS2(=O)=O (stereo not given) | 6.04% [at 35.3 µM, stronger effect = higher value] | –
NC(CSCC(=O)O)C(=O)O (stereo not given) | -6.9% [at 35.3 µM, stronger effect = higher value] | –
O=C(O)CN(CCOCCOCCN(CC(=O)O)CC(=O)O)CC(=O)O | 5.13% [at 0.29 µM, stronger effect = higher value] | –
CCOC(=O)[C@H](CCc1ccccc1)N[C@@H](C)C(=O)N1[C@H](C(=O)O)C[C@@H]2CCC[C@@H]21 | -1.06% [at 35.3 µM, stronger effect = higher value] | –
Cc1[nH]c(=O)c(C#N)cc1-c1ccc2nccn2c1 | -1.87% [at 35.3 µM, stronger effect = higher value] | –
COc1c(N2C[C@@H]3CCCN[C@@H]3C2)c(F)cc2c(=O)c(C(=O)O)cn(C3CC3)c12 | -8.2% [at 35.3 µM, stronger effect = higher value] | –
CC(NC(CCc1ccccc1)C(=O)O)C(=O)N1C(=O)N(C)CC1C(=O)O (stereo not given) | -9.34% [at 35.3 µM, stronger effect = higher value] | –
CC(=O)CC(C)C | 3.35% | –
COc1ccc2c(c1)CCCC2=O | -2.74% [at 35.3 µM, stronger effect = higher value] | –
Cc1cccc(C)c1NC(=O)C(C)N (stereo not given) | – | 21.3 µM (active)
